What all share (assay): DAPPL (digital affinity profiling via proximity ligation, sequencing); 10 mM Tris-HCl pH 7.5, 50 mM NaCl, 1 mM DTT, 4% glycerol, room temperature, 30 min; GST-TFs on glutathione beads, 16-mer random dsDNA library, 0.1% formaldehyde crosslink after washing; high values mean tight binding
What all share (conditions): protein: recombinant; tags: N-terminal GST; dsDNA, one strand shown

In assay [1] the target is T1, ELK1 (Homo sapiens, UniProt P19419 1-428).
T1 sequence: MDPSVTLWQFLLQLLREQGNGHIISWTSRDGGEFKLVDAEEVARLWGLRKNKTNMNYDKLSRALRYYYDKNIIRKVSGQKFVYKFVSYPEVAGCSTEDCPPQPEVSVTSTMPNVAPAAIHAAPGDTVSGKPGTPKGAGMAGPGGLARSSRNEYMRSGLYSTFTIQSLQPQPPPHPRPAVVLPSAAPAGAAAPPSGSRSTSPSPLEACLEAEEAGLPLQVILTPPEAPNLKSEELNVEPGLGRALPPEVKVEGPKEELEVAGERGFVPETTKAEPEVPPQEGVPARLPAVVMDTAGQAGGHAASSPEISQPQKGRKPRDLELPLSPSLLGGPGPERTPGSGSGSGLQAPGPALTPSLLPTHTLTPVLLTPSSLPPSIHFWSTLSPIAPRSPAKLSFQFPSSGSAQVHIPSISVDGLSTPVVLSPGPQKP
In a few lines:
(§1)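 Pools were built from human transcription factors expressed in yeast as GST fusions, captured on glutathione beads and DNA-barcoded, along with a tag-only sample. Incubation with 200 nmole of a 16-mer random double-stranded DNA library lasted 30 min at room temperature in Tris/NaCl/DTT/glycerol buffer, and was followed by washing, 0.1% formaldehyde crosslinking, proximity ligation, PCR amplification and Illumina NextSeq500 sequencing. Binding signal is the quotient of each hexamer's read frequency for a factor and its frequency for the tag-only sample.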

Assay [2] deals with T2, ERG (Homo sapiens, UniProt P11308 1-479).
T2 sequence: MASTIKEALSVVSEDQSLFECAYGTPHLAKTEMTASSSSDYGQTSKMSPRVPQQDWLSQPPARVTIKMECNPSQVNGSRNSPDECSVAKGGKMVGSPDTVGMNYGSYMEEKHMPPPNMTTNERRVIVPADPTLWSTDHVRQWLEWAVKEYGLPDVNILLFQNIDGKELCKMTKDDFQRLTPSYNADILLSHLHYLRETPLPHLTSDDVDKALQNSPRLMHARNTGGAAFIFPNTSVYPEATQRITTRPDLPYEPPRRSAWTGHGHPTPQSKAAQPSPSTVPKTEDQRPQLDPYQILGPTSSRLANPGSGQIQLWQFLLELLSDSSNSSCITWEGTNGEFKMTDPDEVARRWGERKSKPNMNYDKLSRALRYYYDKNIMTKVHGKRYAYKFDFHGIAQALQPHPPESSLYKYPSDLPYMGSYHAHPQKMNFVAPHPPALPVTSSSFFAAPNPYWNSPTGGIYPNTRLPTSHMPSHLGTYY
The method, boiled down: as §1

Assay [3] addresses T3, EHF (Homo sapiens, UniProt Q9NZC4 1-300).
T3 sequence: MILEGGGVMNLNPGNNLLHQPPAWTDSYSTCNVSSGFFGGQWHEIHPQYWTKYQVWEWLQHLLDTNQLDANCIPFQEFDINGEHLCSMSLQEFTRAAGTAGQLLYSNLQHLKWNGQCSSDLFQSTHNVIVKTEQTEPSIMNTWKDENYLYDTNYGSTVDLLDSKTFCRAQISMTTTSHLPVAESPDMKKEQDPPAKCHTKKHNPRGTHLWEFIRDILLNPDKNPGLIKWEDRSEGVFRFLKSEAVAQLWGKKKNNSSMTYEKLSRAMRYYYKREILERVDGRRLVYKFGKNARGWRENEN
In a few lines:
as §1

Assay [4] has as its target SPIB (Homo sapiens, UniProt Q01892 1-262). In a few lines: as §1
The target of assay [5] is T4, FEV (Homo sapiens, UniProt Q99581 1-238).
T4 sequence: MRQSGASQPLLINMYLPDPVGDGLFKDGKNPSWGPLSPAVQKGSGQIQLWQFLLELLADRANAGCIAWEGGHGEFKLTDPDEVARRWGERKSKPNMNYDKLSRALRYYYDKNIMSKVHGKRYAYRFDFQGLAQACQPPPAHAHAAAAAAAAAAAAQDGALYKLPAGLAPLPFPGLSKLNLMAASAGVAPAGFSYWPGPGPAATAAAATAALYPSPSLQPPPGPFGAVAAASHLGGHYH
In a few lines:
as §1

Assay [6] has as its target ETV5 (Homo sapiens, UniProt P41161 1-510). The method, boiled down:
as §1

The target in assay [7] is ELF4 (Homo sapiens, UniProt Q99607 1-663). The method, boiled down: as §1
The target of assay [8] is T5, ELK4 (Homo sapiens, UniProt P28324-2 1-405).
T5 sequence: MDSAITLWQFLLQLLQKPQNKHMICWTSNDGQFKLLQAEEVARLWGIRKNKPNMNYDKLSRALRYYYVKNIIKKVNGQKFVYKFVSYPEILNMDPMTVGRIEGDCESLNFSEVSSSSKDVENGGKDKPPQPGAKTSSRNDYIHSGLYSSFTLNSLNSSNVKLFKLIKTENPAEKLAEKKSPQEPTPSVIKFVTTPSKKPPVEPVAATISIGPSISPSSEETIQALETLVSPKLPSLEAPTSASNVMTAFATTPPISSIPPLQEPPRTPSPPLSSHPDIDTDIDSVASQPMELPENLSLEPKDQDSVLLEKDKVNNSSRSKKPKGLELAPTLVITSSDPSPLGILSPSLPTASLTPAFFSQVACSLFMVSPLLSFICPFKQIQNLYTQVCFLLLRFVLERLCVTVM
In a few lines: as §1

In assay [9] the target is ETV1 (Homo sapiens, UniProt P50549 1-477). In a few lines:
as §1

Assay [10] deals with T6, ERF (Homo sapiens, UniProt P50548 1-548).
T6 sequence: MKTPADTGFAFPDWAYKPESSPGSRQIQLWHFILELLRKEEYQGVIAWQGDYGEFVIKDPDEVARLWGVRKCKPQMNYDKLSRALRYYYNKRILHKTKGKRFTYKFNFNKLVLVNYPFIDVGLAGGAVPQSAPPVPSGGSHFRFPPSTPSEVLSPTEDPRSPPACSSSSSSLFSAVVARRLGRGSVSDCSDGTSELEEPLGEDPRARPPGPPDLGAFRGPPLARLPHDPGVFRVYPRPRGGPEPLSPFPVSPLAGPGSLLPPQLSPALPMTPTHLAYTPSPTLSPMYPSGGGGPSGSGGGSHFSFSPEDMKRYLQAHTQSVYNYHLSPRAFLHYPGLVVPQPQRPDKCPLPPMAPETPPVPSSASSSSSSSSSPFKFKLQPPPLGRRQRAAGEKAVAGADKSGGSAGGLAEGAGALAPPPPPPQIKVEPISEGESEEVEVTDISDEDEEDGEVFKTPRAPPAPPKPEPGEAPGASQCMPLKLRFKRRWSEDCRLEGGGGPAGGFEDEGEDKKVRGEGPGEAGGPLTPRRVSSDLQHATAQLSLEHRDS
In a few lines:
as §1

In assay [11] the target is T7, ETV3L (Homo sapiens, UniProt Q6ZN32 1-361).
T7 sequence: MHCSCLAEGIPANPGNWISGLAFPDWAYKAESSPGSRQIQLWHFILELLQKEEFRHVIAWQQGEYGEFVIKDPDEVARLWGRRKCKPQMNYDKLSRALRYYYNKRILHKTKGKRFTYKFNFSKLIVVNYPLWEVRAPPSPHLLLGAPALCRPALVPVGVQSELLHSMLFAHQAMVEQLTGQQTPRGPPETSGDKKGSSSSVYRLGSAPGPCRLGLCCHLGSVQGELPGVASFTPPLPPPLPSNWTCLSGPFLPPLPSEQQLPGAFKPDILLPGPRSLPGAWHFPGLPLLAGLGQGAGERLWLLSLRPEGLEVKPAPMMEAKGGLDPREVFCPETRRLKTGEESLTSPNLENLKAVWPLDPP
The method, boiled down: as §1

For assay [12], the target named is T8, SPDEF (Homo sapiens, UniProt O95238 1-335).
T8 sequence: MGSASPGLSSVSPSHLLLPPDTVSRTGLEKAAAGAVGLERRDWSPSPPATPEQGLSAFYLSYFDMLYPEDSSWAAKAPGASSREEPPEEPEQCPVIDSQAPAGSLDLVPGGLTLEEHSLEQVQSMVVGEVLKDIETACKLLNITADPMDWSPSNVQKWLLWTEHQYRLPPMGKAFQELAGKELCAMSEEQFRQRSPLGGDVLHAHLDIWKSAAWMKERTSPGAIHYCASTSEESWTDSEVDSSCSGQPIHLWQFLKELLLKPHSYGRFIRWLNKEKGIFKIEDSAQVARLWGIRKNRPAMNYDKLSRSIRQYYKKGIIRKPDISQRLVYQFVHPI
The method, boiled down:
as §1

In assay [13] the target is T9, ETV7 (Homo sapiens, UniProt Q9Y603 1-341).
T9 sequence: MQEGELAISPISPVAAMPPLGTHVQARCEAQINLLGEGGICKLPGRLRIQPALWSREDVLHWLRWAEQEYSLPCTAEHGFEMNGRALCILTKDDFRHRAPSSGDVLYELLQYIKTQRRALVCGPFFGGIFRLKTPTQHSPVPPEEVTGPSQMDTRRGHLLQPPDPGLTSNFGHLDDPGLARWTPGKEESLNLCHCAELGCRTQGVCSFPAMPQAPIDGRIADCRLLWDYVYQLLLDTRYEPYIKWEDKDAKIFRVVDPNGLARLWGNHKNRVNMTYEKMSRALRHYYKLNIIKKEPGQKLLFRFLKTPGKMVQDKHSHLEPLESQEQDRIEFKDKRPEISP
In a few lines: as §1

Assay [14] concerns the target T10, ETV3 (Homo sapiens, UniProt P41162-2 1-143).
T10 sequence: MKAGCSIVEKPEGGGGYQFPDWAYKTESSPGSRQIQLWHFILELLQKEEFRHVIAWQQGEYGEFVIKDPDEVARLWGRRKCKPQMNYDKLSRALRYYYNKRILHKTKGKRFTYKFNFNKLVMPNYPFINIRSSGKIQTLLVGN
The method, boiled down:
as §1

Assay [15] concerns the target ETV6 (Homo sapiens, UniProt P41212 1-452). In a few lines:
as §1

In assay [16] the target is T11, GABPA (Homo sapiens, UniProt Q06546 1-454).
T11 sequence: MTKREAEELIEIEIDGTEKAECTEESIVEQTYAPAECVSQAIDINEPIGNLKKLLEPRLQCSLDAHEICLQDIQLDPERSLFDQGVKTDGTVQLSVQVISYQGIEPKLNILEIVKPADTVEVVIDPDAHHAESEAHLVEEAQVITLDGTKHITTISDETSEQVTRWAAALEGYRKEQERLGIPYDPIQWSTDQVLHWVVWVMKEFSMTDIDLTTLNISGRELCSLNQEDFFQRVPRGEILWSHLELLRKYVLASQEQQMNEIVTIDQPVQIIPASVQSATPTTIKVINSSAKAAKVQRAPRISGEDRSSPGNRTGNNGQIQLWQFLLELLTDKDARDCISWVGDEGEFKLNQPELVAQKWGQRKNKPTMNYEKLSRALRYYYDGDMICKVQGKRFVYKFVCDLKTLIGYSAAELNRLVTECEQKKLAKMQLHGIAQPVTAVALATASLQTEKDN
The method, boiled down:
as §1

Assay [17] concerns the target T12, ETV2 (Homo sapiens, UniProt O00321 1-342).
T12 sequence: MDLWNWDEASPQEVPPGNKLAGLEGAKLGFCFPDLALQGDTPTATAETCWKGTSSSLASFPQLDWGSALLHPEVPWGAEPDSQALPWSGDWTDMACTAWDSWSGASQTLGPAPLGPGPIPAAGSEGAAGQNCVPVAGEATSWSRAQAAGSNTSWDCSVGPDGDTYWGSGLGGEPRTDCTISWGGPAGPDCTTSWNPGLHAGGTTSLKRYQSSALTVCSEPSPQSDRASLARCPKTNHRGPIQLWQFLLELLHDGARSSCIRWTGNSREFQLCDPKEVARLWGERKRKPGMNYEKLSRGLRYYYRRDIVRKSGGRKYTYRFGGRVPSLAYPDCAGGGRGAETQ
The method, boiled down:
as §1

The target in assay [18] is T13, ETS2 (Homo sapiens, UniProt P15036 1-469).
T13 sequence: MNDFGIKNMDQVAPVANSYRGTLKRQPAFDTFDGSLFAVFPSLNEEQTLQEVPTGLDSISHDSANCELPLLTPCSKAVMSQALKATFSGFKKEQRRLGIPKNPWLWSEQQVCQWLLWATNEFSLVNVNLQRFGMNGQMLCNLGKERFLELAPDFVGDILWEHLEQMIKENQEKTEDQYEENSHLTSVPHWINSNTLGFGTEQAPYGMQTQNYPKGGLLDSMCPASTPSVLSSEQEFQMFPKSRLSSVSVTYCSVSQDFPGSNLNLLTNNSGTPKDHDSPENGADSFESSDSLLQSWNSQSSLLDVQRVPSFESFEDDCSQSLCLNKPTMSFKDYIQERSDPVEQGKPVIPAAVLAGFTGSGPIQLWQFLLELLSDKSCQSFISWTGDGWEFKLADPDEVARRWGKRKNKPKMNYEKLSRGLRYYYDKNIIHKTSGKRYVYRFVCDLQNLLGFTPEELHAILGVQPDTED
The method, boiled down: as §1

ETV5, sequence (P41161 whole entry): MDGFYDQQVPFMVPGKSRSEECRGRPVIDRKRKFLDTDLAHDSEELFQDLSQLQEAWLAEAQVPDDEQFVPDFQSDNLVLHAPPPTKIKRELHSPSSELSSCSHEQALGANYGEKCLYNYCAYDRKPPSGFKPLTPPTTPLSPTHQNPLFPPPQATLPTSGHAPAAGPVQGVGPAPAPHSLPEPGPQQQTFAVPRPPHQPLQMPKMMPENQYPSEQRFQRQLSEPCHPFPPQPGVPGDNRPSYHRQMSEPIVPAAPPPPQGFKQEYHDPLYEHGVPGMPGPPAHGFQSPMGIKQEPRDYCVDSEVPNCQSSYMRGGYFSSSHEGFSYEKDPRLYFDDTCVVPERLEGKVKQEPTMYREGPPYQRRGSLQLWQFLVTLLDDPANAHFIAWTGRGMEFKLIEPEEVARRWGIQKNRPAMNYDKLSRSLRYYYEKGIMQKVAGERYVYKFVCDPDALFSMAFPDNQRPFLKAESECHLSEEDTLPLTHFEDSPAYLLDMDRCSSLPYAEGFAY
ETV1, sequence (P50549 whole entry): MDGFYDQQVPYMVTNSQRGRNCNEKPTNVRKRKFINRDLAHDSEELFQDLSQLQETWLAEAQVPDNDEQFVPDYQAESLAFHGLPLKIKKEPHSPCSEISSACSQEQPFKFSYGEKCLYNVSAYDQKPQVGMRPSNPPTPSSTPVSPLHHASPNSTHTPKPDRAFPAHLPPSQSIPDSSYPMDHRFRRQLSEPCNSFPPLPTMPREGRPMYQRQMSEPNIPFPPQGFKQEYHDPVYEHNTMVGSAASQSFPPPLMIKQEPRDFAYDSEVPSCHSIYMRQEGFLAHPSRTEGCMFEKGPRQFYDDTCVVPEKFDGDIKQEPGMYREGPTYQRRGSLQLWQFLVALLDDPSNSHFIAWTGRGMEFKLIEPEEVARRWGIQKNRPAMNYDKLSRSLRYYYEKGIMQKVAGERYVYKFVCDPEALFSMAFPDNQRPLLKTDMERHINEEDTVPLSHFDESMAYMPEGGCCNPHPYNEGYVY
ELF4, sequence (Q99607 whole entry): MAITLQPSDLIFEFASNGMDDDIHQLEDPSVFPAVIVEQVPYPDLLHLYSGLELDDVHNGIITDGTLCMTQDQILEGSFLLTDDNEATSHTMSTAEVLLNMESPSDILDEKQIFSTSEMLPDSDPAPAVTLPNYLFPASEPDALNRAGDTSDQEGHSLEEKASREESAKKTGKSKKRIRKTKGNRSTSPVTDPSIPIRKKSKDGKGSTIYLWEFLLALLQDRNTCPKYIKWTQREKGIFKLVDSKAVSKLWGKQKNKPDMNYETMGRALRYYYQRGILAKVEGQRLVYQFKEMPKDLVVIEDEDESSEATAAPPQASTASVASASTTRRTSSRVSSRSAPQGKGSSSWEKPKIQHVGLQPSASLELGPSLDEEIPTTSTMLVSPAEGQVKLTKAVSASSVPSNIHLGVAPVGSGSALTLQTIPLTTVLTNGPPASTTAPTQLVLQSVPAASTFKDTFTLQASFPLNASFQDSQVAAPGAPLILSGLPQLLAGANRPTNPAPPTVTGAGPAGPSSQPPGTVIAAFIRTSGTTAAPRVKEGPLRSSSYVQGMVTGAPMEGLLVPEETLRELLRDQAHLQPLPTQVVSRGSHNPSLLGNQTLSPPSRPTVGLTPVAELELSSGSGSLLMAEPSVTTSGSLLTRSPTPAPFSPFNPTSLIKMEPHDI
SPIB, sequence (Q01892 whole entry): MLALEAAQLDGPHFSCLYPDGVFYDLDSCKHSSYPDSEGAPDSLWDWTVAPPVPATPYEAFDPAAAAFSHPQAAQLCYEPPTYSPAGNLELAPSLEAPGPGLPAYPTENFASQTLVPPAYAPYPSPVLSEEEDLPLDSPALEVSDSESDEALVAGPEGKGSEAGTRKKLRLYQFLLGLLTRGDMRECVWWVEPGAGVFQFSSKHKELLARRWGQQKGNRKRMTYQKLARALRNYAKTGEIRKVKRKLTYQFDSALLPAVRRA
ETV6, sequence (P41212 whole entry): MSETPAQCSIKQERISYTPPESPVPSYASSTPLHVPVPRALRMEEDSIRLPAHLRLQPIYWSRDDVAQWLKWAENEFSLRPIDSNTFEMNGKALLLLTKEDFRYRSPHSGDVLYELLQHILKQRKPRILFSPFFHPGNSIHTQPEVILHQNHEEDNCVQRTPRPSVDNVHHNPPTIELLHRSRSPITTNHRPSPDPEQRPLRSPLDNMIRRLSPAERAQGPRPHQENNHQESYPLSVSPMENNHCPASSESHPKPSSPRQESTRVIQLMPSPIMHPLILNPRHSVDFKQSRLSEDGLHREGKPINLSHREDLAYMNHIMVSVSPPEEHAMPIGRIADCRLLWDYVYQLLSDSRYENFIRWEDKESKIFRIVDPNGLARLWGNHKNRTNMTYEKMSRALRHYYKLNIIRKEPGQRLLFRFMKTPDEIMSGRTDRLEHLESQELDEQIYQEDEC

For the sequence CAATGT, the binding signal was 1.06 fold enrichment (6-mer frequency, TF over GST control) in [1]; 1.02 fold enrichment (6-mer frequency, TF over GST control) in assay [2]; 1.05 fold enrichment (6-mer frequency, TF over GST control) in assay [3]; 1.04 fold enrichment (6-mer frequency, TF over GST control) in [4]; 1 fold enrichment (6-mer frequency, TF over GST control) in assay [5]; 1.02 fold enrichment (6-mer frequency, TF over GST control) in assay [6]. The binding signal in [7] is 1.06 fold enrichment (6-mer frequency, TF over GST control); in assay [8], 1.1 fold enrichment (6-mer frequency, TF over GST control); in assay [9], 1.07 fold enrichment (6-mer frequency, TF over GST control); in assay [10], 1.05 fold enrichment (6-mer frequency, TF over GST control); in assay [11], 1.03 fold enrichment (6-mer frequency, TF over GST control); in [12], 1.07 fold enrichment (6-mer frequency, TF over GST control). Besides, the binding signal was 1.09 fold enrichment (6-mer frequency, TF over GST control) in assay [13]; 1.03 fold enrichment (6-mer frequency, TF over GST control) in assay [14]; 1.05 fold enrichment (6-mer frequency, TF over GST control) in assay [15].

For the sequence AGCTCG, the binding signal in assay [16] is 1.04 fold enrichment (6-mer frequency, TF over GST control); in assay [5] it was 1.03 fold enrichment (6-mer frequency, TF over GST control); in [6], 1.04 fold enrichment (6-mer frequency, TF over GST control); in assay [17], 1 fold enrichment (6-mer frequency, TF over GST control); in assay [9] it was 1.01 fold enrichment (6-mer frequency, TF over GST control); in assay [10], 1.08 fold enrichment (6-mer frequency, TF over GST control). For the same sequence, the binding signal in assay [18] is 1.01 fold enrichment (6-mer frequency, TF over GST control).

The record behind these values is article PMC7862700, “An all-to-all approach to the identification of sequence-specific readers for epigenetic DNA modifications on cytosine”.
